Shn3 3UTR inh – inhibitors of Schnurri-3 3'UTR reporter in osteoblasts. inhibition, % at 12.5 µM. 360,000 compounds, 0.52% hits. Clone20 osteoblast Shn3 3'UTR firefly luciferase, 24 h;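 active = mean inhibition of at least 75% with every replicate also reaching 75%; inconclusive = mean inhibition at least 75% but some replicate below; inactive = mean inhibition below 75%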;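 also: 0% = median of neutral control wells and 100% = pilot-screen positive control compound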
CSC inhib – blocks cancer stem cells | cancer stem cell-like cells viability, luminescence | 300,000 compounds, 1.1% hits | inhibition, % at 7.5 µM; in the data active = inhibition above about 75%; inconclusive = no clear call, values can overlap the other calls; tested in HMLE shEcad cells
Calb FLC – C. albicans growth modulation with fluconazole; AID 1979; C. albicans CaCi-2 (fluconazole-resistant clinical isolate) + fluconazole, Alamar Blue growth, 48 h; growth inhibition, % (no concentration beside the values); 300,000 compounds, 0.57% hits;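 active = growth inhibition above about 58% in most replicates, limit read from the data, passing the limit was not always enough; inconclusive = exactly half the replicates above a set limit; inactive = most replicates below a set limit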;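 also: all wells also contain fluconazole at 8 µg/ml as a sub-toxic cotreatment; 0% = median of DMSO wells and 100% = median of geldanamycin control wells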
Beta cell apopt – blocks beta cell apoptosis | INS-1E cytokine-induced death, ATP luminescence, 48 h; percent of positive-control rescue, neutral wells zero | protection from apoptosis, % (no concentration beside the values) | 300,000 compounds, 0.8% hits | AID 435005;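 active = Every replicate reaches about 75%, or at least half do and their mean reaches it too, limit read from the data; inconclusive = At least half of replicates reach the limit but their mean does not; inactive = Under half of replicates reach the limit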;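 also: 0% = cytokine-treated negative control wells and 100% = positive control rescue; higher means more ATP so stronger rescue from cytokine killing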
PfHsp90 yeast 2 – inhibits growth of yeast expressing Plasmodium falciparum Hsp90 | S. cerevisiae expressing PfHsp90, BacTiter-Glo ATP, 48 h; yeast lacking PDR1 and PDR3 efflux regulators | inhibition, % at 9.4 µM | AID 504621 | 310,000 compounds, 0.32% hits;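 active = every replicate shows inhibition above about 80%, whatever the replicate mean, limit read from the data; inconclusive = mean inhibition reaches the set limit but some replicate falls short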;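 also: 0% = DMSO neutral controls and 100% = 20 µM radicicol positive controls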
Numbers without * were called inactive; ? = inconclusive; nt = no result shown. A selection: hits, their analogues and other compounds. The true share with any hit is near 2.2%.

SMILES	Shn3 3UTR inh	CSC inhib	Calb FLC	Beta cell apopt	PfHsp90 yeast 2
CC1CCCC(NC(=O)CSc2ccc(F)cc2)C1C (configuration not stated)	7	-12	0	3	-10
Cc1ccc(S(=O)(=O)c2cc3cc(Br)ccc3oc2=O)cc1	3	15	23	-6	26
O=C(c1ccc(Cl)cc1)N1CCN(c2ccnc3cc(Cl)ccc23)CC1	66	nt	99*	nt	-5
Cc1cc(C(=O)CN2C(=O)c3ccccc3S2(=O)=O)c(C)n1CC1CCCO1 (configuration not stated)	68	-7	7	-1	nt
CC1CCN(c2ccc(NC(=O)c3ccc([N+](=O)[O-])o3)cc2)CC1	91*	100*	-3	85*	nt
c1ccc2c(c1)CCN(c1ncnc3c1[nH]c1ccccc13)C2	89*	-7	92*	7	-26
COc1ccccc1N1C(C)=CC(=C(C#N)c2nc3ccccc3s2)C=C1C	7	32	8	128*	-17
CCCCN1C2CCCC1CC(NC(=O)c1cccc(Cl)c1)C2 (configuration not stated)	-133	-1	-1	-1	4
Cc1ccc(-n2c(C)cc(/C=C3\SC(=O)NC3=O)c2C)cc1	-57	2	nt	10	8
O=[N+]([O-])c1ccc(N=Nc2ccc(O)cc2O)cc1	5	83*	10	67	17
O=C(N/N=C/c1cn(-c2ccccc2)nc1-c1ccccc1)c1ccco1	-48	2	12	2	-5
Cc1ccc(CNc2ccc([N+](=O)[O-])cc2C(N)=O)cc1	-71	nt	nt	-3	-10
CCN(CC)S(=O)(=O)c1ccc(N/N=C/c2ccc(O)cc2O)nc1	?	112*	91*	66	-19
COc1ccc(Nc2nc(-c3cc4cccc(OC)c4oc3=O)cs2)cc1	77	-19	24	0	-10
OCCCn1c(CCNc2nc(-c3ccc(Cl)cc3)cs2)nc2cc(C(F)(F)F)ccc21	26	78*	7	1	1
COC(=O)c1ccc(N2C(=O)CC(N(C)Cc3ccccc3)C2=O)cc1 (configuration not stated)	3	-16	nt	-4	104*
O=C(N/N=C/c1ccccc1)c1cccc2ccccc12	-18	36	-1	-7	-17
CCCCC[n+]1cccc2c3ccccc3ccc21	81	13	-16	110*	-10
Oc1ccc(COCc2ccccc2)c2cccnc12	51	73	1	99*	-33
CCOC(=O)c1c(C)oc2c1c(C(c1cccnc1)N1CCOCC1)c(O)c1ccccc12 (configuration not stated)	-87	83*	25	-21	91*
Cc1nc(N2CCN(C(=O)c3ccco3)CC2)c2c3c(sc2n1)CC(C)CC3 (configuration not stated)	92*	1	42	80*	-15
COC(=O)c1ccc(CN(c2ccccn2)S(=O)(=O)c2ccccc2)cc1	11	-4	-25	-13	nt
NS(=O)(=O)c1cccc(C(=O)OCC(=O)NC2CCCc3ccccc32)c1 (configuration not stated)	-28	14	nt	2	nt
O=C(CN1C(=O)S/C(=C\c2ccccn2)C1=O)Nc1ccccc1	0	-18	109*	0	3
O=Nc1c(O)n(Cc2ccc(Cl)cc2)c2ccccc12	7	29	42	1	-38
SMILES	Shn3 3UTR inh	CSC inhib	Calb FLC	Beta cell apopt	PfHsp90 yeast 2
Nc1nnc(SCC(=O)Nc2ccc(N3CCOCC3)cc2)s1	91*	7	-11	nt	nt
NNC(=O)Nc1cccc(C(F)(F)F)c1	-9	-1	13	-3	nt
Oc1c(I)cc(I)c2cccnc12	94*	nt	nt	nt	109*
O=C(NCCSc1ccccc1)c1ccc(Br)cc1	-107	nt	-4	-1	23
CCCNc1nc(N)nc(-c2cc(Cl)ccc2OC)n1	-2	-6	-12	-5	-1
COc1ccc(CCNc2c3ccccc3nc3ccccc23)cc1OC	26	13	-14	77*	-7
O=C(CCc1ccccc1)NNC(=S)NC(=O)c1ccc(Cl)cc1	nt	4	80*	nt	nt
O=S(=O)(c1ccc(N2CCC(c3ccc(Cl)cc3)=N2)cc1)N(CCO)CCO	-7	29	36	-4	-5
O=C1c2ccccc2C(=O)C12OC2c1ccc(Cl)cc1Cl (configuration not stated)	95*	69	nt	1	-47
C[C@@H]1CN(C(=O)c2nc3ccc(Cl)cn3c2CN2CCc3sccc3C2)C[C@H](C)O1	-9	6	-14	-7	7
N#CCCN(C(=S)Nc1ccc(S(=O)(=O)N2CCOCC2)cc1)c1ccccc1F	-6	nt	nt	nt	6
COc1ccc(N2CCN(C(=O)c3cn(CC4CCCCC4)nn3)CC2)cc1	-11	-4	-1	-4	-36
Cc1ccccc1NC1=C/C(=N\S(=O)(=O)c2ccc(C(=O)O)cc2)c2ccccc2C1=O	-10	nt	32	107*	-18
Cc1ccc(SC[C@H](C)CN2CC[C@H](C(C)(C)C)CCC2=O)cc1	16	76*	-5	1	-15
NS(=O)(=O)c1ccc(N/N=C/c2cn(-c3ccccc3)nc2-c2cccs2)cc1	-1	81*	21	2	18
Cn1nnnc1Sc1ncnc2scc(-c3cccc(S(C)(=O)=O)c3)c12	60	39	nt	-59	nt
Cc1cc(Cl)ccc1NC(=O)CSc1n[nH]c(N)n1	-3	-8	nt	-11	-6
COc1ccc(-c2csc(N(CC3CCCO3)C(=O)c3cccs3)n2)cc1 (configuration not stated)	-7	0	?	1	nt
O=S(=O)(C/C(=C/CO)S(=O)(=O)c1ccccc1)c1ccccc1	94*	3	12	90*	-32
CN(N)c1ccc2c(C(F)(F)F)cc(C(F)(F)F)nc2n1	-15	5	-4	-5	-4
O=C1CC(N2CCC(c3nc4ccccc4o3)CC2)C(=O)N1c1ccc(Cl)c(C(F)(F)F)c1 (configuration not stated)	31	nt	34	nt	104*

Screens from PubChem.
